Most compounds without a hit are left out; they make up all but 19% or so of the library.
Shiga toxin inh – inhibitors of Shiga toxin in Vero cells; inhibition, % at 38.7 µM; 290,000 compounds, 9.2% hits; AID 2315; Vero cells, Shiga toxin protein synthesis inhibition reporter; in the data active means inhibition mostly above about 28%, no sharp cut-off; inactive means mostly below about 43%; further: 0% is about no effect
Cycloheximide cs – affects cycloheximide protein synthesis inhibition readout, counter-screen; 300,000 compounds, 12% hits; max response, %; cell reporter, cycloheximide protein synthesis inhibition counterscreen; in the data active means max response mostly above about 13%, no sharp cut-off; inactive means mostly below about 14%; further: read at 38.3 µM for the half of the compounds with a filed dose; 0% is about no effect
AMA1-RON2 inh – disrupts binding of P. falciparum AMA1 to RON2 | AlphaScreen AMA1-biotinylated RON2 peptide binding | Potency, µM (highest dose often 58.2 µM), for inactives: at the top dose activity change, negative = inhibition, hits mostly inhibitors | 360,000 compounds, 0.2% hits;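 further: potency means the concentration at half of the fitted maximal effect; 0% = vehicle wells and -100% = peptide control; nearly all actives have a fitted effect of over 45% in size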
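AMA1 (3D7) with his tag at 25 nM final met compounds first, then biotinylated RON2 peptide at 25 nM; detection used donor plus acceptor beads, 10 µg/mL apiece, read by AlphaScreen after 30 min at room temperature.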
SARS PLP yeast – inhibitors of SARS-CoV papain-like protease in yeast. S. cerevisiae expressing SARS-CoV PLpro, growth rescue. Potency, µM (series often up to 32.9 µM), for inactives: at the highest dose activity, positive = growth rescue, hits mostly activators. 330,000 compounds, 0.19% hits. AID 485353; calls by dose curve; further: potency means the concentration at half of the fitted maximal effect; 0% is about no effect; nearly all actives have a fitted effect of over 55% in size
Pf growth 96h – P. falciparum growth inhibition at 96 hour, primary screen for plastid delayed-death inhibitors. Potency, µM (series often up to 28.7 µM), for the others: top-dose activity change, negative = inhibition, usual class: inhibitors. 320,000 compounds, 6.9% hits. P. falciparum luciferase reporter growth, 96 h; further: potency means the concentration at half of the fitted maximal effect; on the % scale 0 is the no-effect control and ±100 the full control effect
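Compounds incubated with erythrocytes infected by luciferase-expressing P. falciparum (2% hematocrit, 0.05% parasitemia final) for 96 hours, 37 C in 5% CO2. Growth inhibition scored as decreased luciferase luminescence.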
Pf growth 48h – inhibits P. falciparum growth in the first generation, 48 h | P. falciparum luciferase growth in erythrocytes, 48 h | Potency, µM (top dose mostly 28.7 µM), for inactives: top-dose activity change, negative = inhibition, usual class: inhibitors | 310,000 compounds, 5.9% hits | AID 504832; further: potency means the concentration at half of the fitted maximal effect; on the % scale 0 is the no-effect control and ±100 the full control effect
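Here the parasites carry a stable luciferase gene and grow inside erythrocytes in Albumax-based RPMI medium with compound for one erythrocytic cycle. Activity is scored as loss of luminescent signal.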
The depositor's hits bear a star; u = inconclusive; x = no result given; + = active, no number; [ ] = another dose, or the depositor's remark. Unless noted, the call rests on the fitted dose curve; in most records, active means well fitted curve in the direction sought with a large enough effect; inconclusive means small, poorly fitted or top-dose-only effect, or another doubt; inactive means no such curve, though single readings can be large; an effect the other way counts as inactive or inconclusive.

SMILES | Shiga toxin inh | Cycloheximide cs | AMA1-RON2 inh | SARS PLP yeast | Pf growth 96h | Pf growth 48h
COc1ccc(-n2cnc3c(sc4nc(N5CCOCC5)c5c(c43)CCCC5)c2=O)cc1 | -7 | 6 | 3% | 2% | 2.9µM* | -2%
CC1CCCCC1NC1CCN(C)CC1 (stereo not drawn) | -2 | -3 | -2% | -2% | 9.3µM* | -7%
CC1(C)N([O-])C(c2ccccc2)=C[N+](=O)C1(C)C | 22 | 12 | 3% | 0% | 23% | -5%
NC(=O)c1c(NC(=O)C2c3ccccc3Oc3ccccc32)sc2c1CCCCC2 | 9 | -3 | 9% | -4% | 18% | -16%
O=C1/C(=C/c2cccs2)SC(=S)N1c1cccc(O)c1 | 61 | 26* | -27% | 0% | 22% | 69%
C#CCOCCOCCOCCNc1nc(N2CCN(C(=O)[C@H](CCC(=O)O)n3cc(C(N)CC(C)C)nn3)CC2)nc(N2CCN(C(=O)[C@H](Cc3ccc(O)cc3)n3cc(C(N)[C@H](C)CC)nn3)CC2)n1 (stereo partly drawn) | -13 | -2 | x | -1% | 40% | 36%
O=C1NC(=S)NC(=O)C1Nc1ccc(Cl)cc1 | x | x | 0% | x | x | x
N/C(=N\OC(=O)CCCc1ccccc1)c1ccc([N+](=O)[O-])cc1 | 10 | -1 | -8% | -50% | -9% | 32%
CCOC(=O)C(O)(c1ccc(N=c2ccccn2C)cc1)C(F)(F)F (stereo not drawn) | 10 | -3 | -1% | -1% | 17% | 1%
Cc1ccccc1Oc1nc2c(C)cccn2c(=O)c1/C=C(\C#N)C(=O)Nc1c(C)n(C)n(-c2ccccc2)c1=O | -3 | -2 | -5% | -13% | u | u
COc1cccc(N2CCN(C(=O)CSc3ccc(F)cc3)CC2)c1 | 40 | 14 | -6% | -4% | -5% | 22%
O=C(NNc1nc2cc3c(cc2s1)OCCO3)c1ccc(F)cc1 | 46 | 33* | 82% | 4% | 6% | 31%
O=C1CCCN1c1ncc(S(=O)(=O)c2ccc([N+](=O)[O-])cc2)s1 | 27 | -2 | 5% | 5% | 4.1µM* | u
CN(CCOc1ccccc1Cl)Cc1ccccc1 | x | 13* | u | 0% | 4% | 33%
COc1ccc(C)cc1NS(=O)(=O)c1ccc2c(c1)NC(=O)C(C)S2 (stereo not drawn) | -13 | -7 | -1% | 4% | 54% | u
O=C(Cn1ncc2c3ccccc3n(Cc3ccc(Cl)cc3)c2c1=O)NCCCN1CCCC1=O | 2 | 8 | 0% | -1% | 13µM* | -21%
CC(c1ccc(F)cc1)n1c(Cn2ncc3ccccc3c2=O)n[nH]c1=S (stereo not drawn) | -17 | 1 | 68% | 1% | u | -8%
Clc1ccccc1CSc1snnc1-c1ccccc1 | 64* | 38* | 23% | -13% | 1% | 14%
Cn1c(=O)c2[nH]c(CCCCCCCCc3nc4ccccc4[nH]3)nc2n(C)c1=O | x | x | -6% | x | x | x
CCCC[C@H](NC(=O)[C@H](CC(C)C)NC(=O)[C@@H](Cc1c[nH]c2ccccc12)NC(=O)[C@H](Cc1ccccc1)NC(=O)[C@@H](Cc1c[nH]c2ccccc12)NC(=O)[C@H](CC(N)=O)NC(=O)[C@@H](Cc1c(Cl)cccc1Cl)NC(=O)[C@@H]1CCCN1C(=O)[C@H](Cc1ccccn1)NC(=O)[C@@H]1CCCN1C(=O)[C@H](N)CCCCNC(=O)c1cccnc1)C(N)=O | -3 | -8 | x | x | x | x
CCOC(=O)c1ccc(S(=O)(=O)NNC(=O)Cc2csc(C)n2)cc1 | x | x | -3% | -4% | x | x
CC(C)(C)c1ccc(CC(=O)N2CCC2(C)C(=O)NCc2ccc(Cl)cc2)cc1 (stereo not drawn) | x | x | -5% | x | x | x
O=C(NCC1CC1)Nc1ccccc1 | 0 | 10 | 6% | -1% | u | 34%
O=C(c1cc(COc2c(F)cccc2F)on1)N1CCC(c2ccccc2Cl)C1 (stereo not drawn) | 82* | 51* | -2% | -1% | 20% | -19%
C=CCn1c(=S)sc2c(=O)[nH]cnc21 | -18 | 2 | -3% | 0% | 47% | 70%
SMILES | Shiga toxin inh | Cycloheximide cs | AMA1-RON2 inh | SARS PLP yeast | Pf growth 96h | Pf growth 48h
O=C(CNc1ccc(Br)cc1)Nc1ccc(S(=O)(=O)N2CCCC2)cc1 | x | x | -3%[11.6 µM] | 1% | 12µM* | 9.3µM*
O=C(NC(c1ccccc1)c1cc(Cl)c2cccnc2c1O)c1cccnc1 (stereo not drawn) | -2 | -1 | x | 1.8µM* | 9% | 0.66µM*
S=c1[nH]nc(CCCc2n[nH]c(=S)o2)o1 | -21 | -2 | 29% | 2% | -3% | -8%
CCOC(=O)c1c(-c2cccc([N+](=O)[O-])c2)csc1N | 11 | -2 | -6% | -2% | 14% | -6%
COc1ccccc1-c1nnc2sc(COc3ccc(F)cc3)nn12 | -7 | 1 | 16% | -9% | 18% | 1.5µM*
CC(=O)Nc1nc(-c2ccc([N+](=O)[O-])cc2)cs1 | 54 | 9 | -2% | -7% | -14% | 24%
c1ccc(Nc2c(-c3ccco3)nc3ccccn23)cc1 | -2 | 16 | -17% | -14% | u | 4%
Cc1ccc(S(=O)(=O)Cc2ccc(C(=O)NC3CCCC3)o2)cc1 | -9 | -3 | 0% | -1% | 0% | 1%
CCNC(=O)NC(=O)C(C)OC(=O)c1cccnc1SC (stereo not drawn) | x | x | 3% | x | x | x
CCOC(=O)C1CCN(C(=O)Nc2ccc(Cl)cc2Cl)CC1 | -16 | -5 | -9% | 14% | 7% | 4%
CCc1nccn1CCC(=O)NC1CCCc2c1cnn2-c1ccc(F)cc1F (stereo not drawn) | -15 | -3 | -8% | -2% | -3% | 4%
Cc1cc(C)c(NC(=O)CN2CCN3CCCC3C2)c(C)c1 (stereo not drawn) | 7 | -1 | -15% | 1% | 6% | 2%
CCCC(c1nnnn1CCc1ccccc1)N1CCC(C(N)=O)CC1 (stereo not drawn) | -7 | 1 | -5% | 0% | 4.1µM* | -17%
CCc1ccc2[nH]c3nc(C)cc(C)c3c(=O)c2c1 | -4 | 21* | 18% | -16% | 0% | 3.3µM*
COc1ccc(C(=O)/C=C/Nc2ccc(S(=O)(=O)Nc3nc(C)cc(C)n3)cc2)cc1OC | -4 | 16* | -18% | 16% | u | 20%
Cc1ccc(CNc2nc3ccccc3n2C)cc1 | 27 | 23* | -2% | -6% | 6% | 171%
CCCn1c(N)c(N(CCOC)C(=O)CSc2c(Cl)cccc2Cl)c(=O)[nH]c1=O | x | x | 13% | -2% | x | x
CC(=O)NC(Cc1ccccc1)c1ccc2c(c1)OCCCO2 (stereo not drawn) | + | 11 | 4% | -3% | -14% | -7%
CCOc1ccc(NC(=O)CN(C)C(=O)c2c(-c3c(F)cccc3Cl)noc2C)cc1OCC | x | x | -19% | 2% | 1µM* | u
C=CCn1cnc2c(nnn2-c2ccc(OC)c(OC)c2)c1=O | -5 | -1 | 10% | -2% | 37% | 22%
O=C(NCc1ccc2c(c1)OCO2)c1cc(-c2ccccc2Cl)on1 | 19 | 4 | 0% | -4% | u | 33%
COc1ccccc1OCc1ccc(C(=O)N2CCCCC2)o1 | 26 | 13* | 7% | 1% | u | 7%
COc1ccc(NS(=O)(=O)c2ccc(NC(=O)Cc3cccs3)cc2)cc1 | -6 | -3 | -3% | 13% | u | -11%
CCOc1ccc(N2CC(C(=O)Nc3ccccc3C(=O)N3CCOCC3)CC2=O)cc1 (stereo not drawn) | -3 | -7 | 17% | 4% | 33% | 0%

Source: PubChem BioAssay (National Center for Advancing Translational Sciences (NCATS))
